The text below walks through data of PubChem BioAssay (EPA / NIEHS).

Where “and” joins values, the source holds several entries; their conditions need not be identical. Equal values may be shown once. Calls of active or inactive are those of the source. The calls were made as follows: active = hit-call score of the fitted dose curve at least 0.9, where 1 is the maximum; inactive = score below 0.9.

Read-out in assay [1]: Macrophage colony-stimulating factor (MCSF), CSF1 (gene 1435)
As to the kind of experiment: BSK_CASM3C_MCSF: BioMAP Diversity Plus: CASM3C Assay for Macrophage colony-stimulating factor (MCSF) Biomarker Activity (AID 2283044).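 Also: M-CSF protein amount quantified by ELISA after 24 h exposure.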 To be noted: primary human coronary artery smooth muscle cells; actives raise or lower the signal.

Read-out in assay [2]: Low-density lipoprotein receptor (LDLR), LDLR (gene 3949)
As to the kind of experiment: BSK_CASM3C_LDLR: BioMAP Diversity Plus: CASM3C Assay for Low-density lipoprotein receptor (LDLR) Biomarker Activity (AID 2283045).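 Also: LDLR protein level on the cell surface quantified by ELISA.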 To be noted: primary human coronary artery smooth muscle cells; actives raise or lower the signal.

Read-out in assay [3]: Monocyte Chemoattractant Protein-1 (MCP1), CCL2 (gene 6347)
As to the kind of experiment: BSK_CASM3C_MCP1: BioMAP Diversity Plus: CASM3C Assay for Monocyte Chemoattractant Protein-1 (MCP1) Biomarker Activity (AID 2283046).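 Also: MCP-1 level quantified by ELISA 24 h after dosing.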 To be noted: primary human coronary artery smooth muscle cells; actives raise or lower the signal.

Assay [4] can be described thus: BSK_CASM3C_Proliferation: Cell Proliferation Assessment in the BioMAP Diversity Plus: CASM3C Assay (AID 2283047).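 Also: sulforhodamine B total protein stain as relative cell number at 560 nm; sub-confluent cells exposed 48 h before staining; fitted both ways against DMSO so gain or loss of cell number.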 Conditions: primary human coronary artery smooth muscle cells.
Read-out in assay [5]: Monokine induced gamma interferon (MIG), CXCL9 (gene 4283)
Kind of assay: BSK_CASM3C_MIG: BioMAP Diversity Plus: CASM3C Assay for Monokine induced gamma interferon (MIG) Biomarker Activity (AID 2283048).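 Also: MIG protein level measured by ELISA.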 Conditions: primary human coronary artery smooth muscle cells; actives raise or lower the signal.

Read-out in assay [6]: serum amyloid A (SAA), SAA1 (gene 6288)
As to the kind of experiment: BSK_CASM3C_SAA: BioMAP Diversity Plus: CASM3C Assay for serum amyloid A (SAA) Biomarker Activity (AID 2283049). Conditions: primary human coronary artery smooth muscle cells; actives raise or lower the signal.

Assay [7] is described as follows: BSK_CASM3C_SRB: Viability Assessment in the BioMAP Diversity Plus: CASM3C Assay (AID 2283050).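 Also: cells exposed to compound for 24 h.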 Conditions: primary human coronary artery smooth muscle cells.
Read-out in assay [8]: Thrombomodulin, THBD (gene 7056)
As to the kind of experiment: BSK_CASM3C_Thrombomodulin: BioMAP Diversity Plus: CASM3C Assay for Thrombomodulin Biomarker Activity (AID 2283051).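 Also: thrombomodulin protein level measured by ELISA 24 h after dosing.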 Conditions: primary human coronary artery smooth muscle cells; actives raise or lower the signal.

Read-out in assay [9]: Tissue Factor, F3 (gene 2152)
As to the kind of experiment: BSK_CASM3C_TissueFactor: BioMAP Diversity Plus: CASM3C Assay for Tissue Factor Biomarker Activity (AID 2283052).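 Also: cell surface tissue factor protein level read by ELISA.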 Conditions: primary human coronary artery smooth muscle cells; actives raise or lower the signal.

Read-out in assay [10]: Interferon-gamma inducible Protein 10 (IP10), CXCL10 (gene 3627)
As to the kind of experiment: BSK_hDFCGF_IP10: BioMAP Diversity Plus: hDFCGF Assay for Interferon-gamma inducible Protein 10 (IP10) Biomarker Activity (AID 2283053). Conditions: primary human foreskin fibroblasts; actives raise or lower the signal. An outline of the steps: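 IP-10 levels, quantified by ELISA, are taken from human foreskin fibroblast cultures 24 h after chemical treatment, with DMSO serving as negative control and baseline for bidirectional analysis.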

Read-out in assay [11]: Urokinase-type plasminogen activator receptor (uPAR), PLAUR (gene 5329)
Kind of assay: BSK_CASM3C_uPAR: BioMAP Diversity Plus: CASM3C Assay for Urokinase-type plasminogen activator receptor (uPAR) Biomarker Activity (AID 2283054).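 Also: cell-surface uPAR protein level quantified by ELISA.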 To be noted: primary human coronary artery smooth muscle cells; actives raise or lower the signal.

Read-out in assay [12]: Vascular cell adhesion molecule 1 (VCAM1), VCAM1 (gene 7412)
Kind of assay: BSK_CASM3C_VCAM1: BioMAP Diversity Plus: CASM3C Assay for Vascular cell adhesion molecule 1 (VCAM1) Biomarker Activity (AID 2283055).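 Also: VCAM-1 protein level quantified by ELISA on the cells.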 To be noted: primary human coronary artery smooth muscle cells; actives raise or lower the signal.

Read-out in assay [13]: Collagen III, COL3A1 (gene 1281)
Kind of assay: BSK_hDFCGF_CollagenIII: BioMAP Diversity Plus: hDFCGF Assay for Collagen III Biomarker Activity (AID 2283056). To be noted: primary human foreskin fibroblasts; actives raise or lower the signal. An outline of the steps: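 Human foreskin fibroblast primary cultures sampled 24 h after dosing; Collagen III quantified by ELISA. Signal fitted bidirectionally against DMSO baseline.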

Read-out in assay [14]: Interleukin-8 (IL8), CXCL8 (gene 3576)
Kind of assay: BSK_hDFCGF_IL8: BioMAP Diversity Plus: hDFCGF Assay for Interleukin-8 (IL8) Biomarker Activity (AID 2283058). To be noted: primary human foreskin fibroblasts; actives raise or lower the signal. An outline of the steps:
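Primary human foreskin fibroblasts (hDFCGF system) dosed with chemical; IL-8 measured by ELISA 24 hours later. Bidirectional curve fitting relative to DMSO baseline; cytotoxicity tracked in parallel cultures by SRB total protein staining.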

Assay [15] in a line: BSK_hDFCGF_Proliferation: Cell Proliferation Assessment in the BioMAP Diversity Plus: hDFCGF Assay (AID 2283059).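 Also: curves fitted for both rise and fall of signal versus DMSO baseline.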 Conditions: primary human foreskin fibroblasts. An outline of the steps:
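Steps: dose primary human dermal fibroblasts (foreskin); […] fix in 10% TCA; stain with 0.1% SRB; read 560 nm; fit gain or loss of signal against DMSO.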

Read-out in assay [16]: Macrophage colony-stimulating factor (MCSF), CSF1 (gene 1435)
As to the kind of experiment: BSK_hDFCGF_MCSF: BioMAP Diversity Plus: hDFCGF Assay for Macrophage colony-stimulating factor (MCSF) Biomarker Activity (AID 2283060). Conditions: primary human foreskin fibroblasts; actives raise or lower the signal. An outline of the steps: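 Human foreskin fibroblast primary cultures; M-CSF measured by ELISA 24 hours after chemical dosing. Bidirectional fitting relative to DMSO, with overt cytotoxicity tracked by parallel SRB total-protein staining (0.1% SRB, 10% TCA fixation, 560 nm).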

A short description of assay [17]: BSK_hDFCGF_SRB: Viability Assessment in the BioMAP Diversity Plus: hDFCGF Assay (AID 2283061).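 Also: cells exposed to compound for 24 h before the read.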 To be noted: primary human foreskin fibroblasts. An outline of the steps:
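Human foreskin fibroblasts in 96-well plates were treated 24 h. Total protein was measured by 0.1% SRB staining after 10% TCA fixation, read at 560 nm. Data were fitted bidirectionally against DMSO.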

Read-out in assay [18]: Monokine induced gamma interferon (MIG), CXCL9 (gene 4283)
As to the kind of experiment: BSK_hDFCGF_MIG: BioMAP Diversity Plus: hDFCGF Assay for Monokine induced gamma interferon (MIG) Biomarker Activity (AID 2283063). To be noted: primary human foreskin fibroblasts; actives raise or lower the signal. An outline of the steps:
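MIG/CXCL9 measured by ELISA 24 h after dosing primary human skin fibroblasts. Activity fitted in both directions against DMSO controls. Cytotoxicity was checked in parallel cultures by SRB staining read at 560 nm.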

Read-out in assay [19]: Matrix Metallopeptidase 1 (MMP1), MMP1 (gene 4312)
Kind of assay: BSK_hDFCGF_MMP1: BioMAP Diversity Plus: hDFCGF Assay for Matrix Metallopeptidase 1 (MMP1) Biomarker Activity (AID 2283064). Conditions: primary human foreskin fibroblasts; actives raise or lower the signal. An outline of the steps: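 Primary human foreskin fibroblasts in the hDFCGF system were dosed with test chemical, and MMP1 was measured by ELISA 24 h later. Values come from bidirectional curve fitting against the DMSO baseline.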

Read-out in assay [20]: Vascular cell adhesion molecule 1 (VCAM1), VCAM1 (gene 7412)
As to the kind of experiment: BSK_hDFCGF_VCAM1: BioMAP Diversity Plus: hDFCGF Assay for Vascular cell adhesion molecule 1 (VCAM1) Biomarker Activity (AID 2283065).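 As to AC50: VCAM-1 protein level quantified by ELISA after 24 h chemical exposure.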 To be noted: primary human foreskin fibroblasts; actives raise or lower the signal. An outline of the steps: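 Human foreskin fibroblast primary cells dosed with chemical, VCAM-1 measured by ELISA at 24 h. Bidirectional curve fitting relative to DMSO as negative control/baseline.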

Consider `O=C1CCCN1CCO`, for which the outcome in assay [1], in assay [2], in [3], in [4], in assay [5] and in [6] was inactive. The result in [7], in assay [8], in assay [9], in assay [10], in assay [11] and in assay [12] was inactive. In addition, the outcome in assay [13], in assay [14], in assay [15], in assay [16], in assay [17] and in assay [18] was inactive. The outcome in [19] and in [20] was inactive.
`C=CC=CC=CCCCCC`: the outcome in assay [1], in [2], in assay [3], in assay [5], in [6] and in assay [7] was inactive. Also, the result in assay [8], in assay [9], in [10], in assay [11], in assay [14] and in assay [16] was inactive. Moreover, the result in [17], in assay [18], in [19] and in assay [20] was inactive. Further, the half-maximal activity concentration (AC50) (as a rule, the midpoint of the concentration-response curve, whichever way the signal moves) was 5 µM (active) in [4], 5 µM (active) in assay [12], 7.41 µM (active) in assay [13] and 7.28 µM (active) in assay [15].
Take `CCCCC/C=C\C/C=C\CCCCCCCC(=O)OC`: the AC50 is 20 µM (active) in assay [1]; 28.7 µM (active) in assay [2]; 33.7 µM (active) in assay [3]; 14.4 µM (active) in [4]; 31.1 µM (active) in assay [5]; 31.7 µM (active) in assay [7]. The AC50 in [9] is 11.4 µM (active); in assay [10], 33.5 µM (active); in assay [11], 28.7 µM (active); in [12], 21.6 µM (active); in assay [13], 27.8 µM (active); in assay [15], 5.85 µM (active). Also, the AC50 is 26.5 µM (active) in assay [16]; 31.5 µM (active) in assay [17]; 35.3 µM (active) in assay [18]; 33.4 µM (active) in [19]; 26.9 µM (active) in [20]. The result in assay [6], in assay [8] and in assay [14] was inactive.
In the case of `CCOC(=O)c1ccccc1C(=C1C=C(Br)C(=O)C(Br)=C1)c1cc(Br)c(O)c(Br)c1`, the result in [1], in assay [2], in assay [6], in assay [7], in assay [9] and in [11] was inactive. Also, the outcome in [17] was inactive. The AC50 was 17.4 µM (active) and 20 µM (active) in assay [3]; 20.3 µM (active) and 22.1 µM (active) in assay [4]; 19.4 µM (active) and 22.2 µM (active) in assay [5]; 15.8 µM (active) and 20.4 µM (active) in [8]; 3.65 µM (active) and 3.77 µM (active) in [10]; 19.4 µM (active) and 23.1 µM (active) in [12]. Moreover, the AC50 in [13] is 3.29 µM (active) and 3.26 µM (active); in [14], 8.71 µM (active) and 8.48 µM (active); in assay [15] it was 3.46 µM (active) and 3.43 µM (active); in [16] it was 5.09 µM (active) and 3.85 µM (active); in [18], 3.85 µM (active) and 3.76 µM (active); in assay [19], 4.03 µM (active) and 4.34 µM (active). Also, the AC50 in assay [20] is 4.49 µM (active) and 3.7 µM (active).
